From PubChem
TDP1 block: blocks human tyrosyl-DNA phosphodiesterase 1; Q9NUW8; recombinant TDP1, AlphaScreen DNA substrate cleavage; Potency, µM (series often up to 130 µM), for the others: top-dose activity change, negative = inhibition, most hits filed as inhibitors; 0.28% of 350,000 active; further: on the % scale 0 is the no-effect control and ±100 the full control effect; nearly all actives have a fitted effect of over 40% in size
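Steps: enzyme plus compound, 15 min RT; add biotin/phosphotyrosine-FITC oligonucleotide (15 nM final), react 5 min; add donor/acceptor beads (10 ug/ml final), 10 min; read AlphaScreen. Tdp1 at 1 nM final.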
POLI inh: DNA polymerase iota (human) inhibition. Q9UNA4. Pol iota fluorescent replication assay, 10 min. Potency, µM (highest dose often 115 µM), inactives show at the top dose activity, negative = inhibition, most hits filed as inhibitors. 1% of 390,000 active. AID 588590
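Pol iota at 10 nM preincubated 15 min with compounds at room temperature; reaction started with fluorescent substrate, 50 nM final. Fluorescence read kinetically at 0 and 10 min; buffer-only wells as negative control.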
POLH inh: inhibitors of human DNA polymerase eta; Potency, µM (highest dose often 114 µM), inactives show at the top dose activity change, negative = inhibition, actives largely listed as inhibitors; recombinant Pol eta, fluorescent DNA replication assay; 1.2% of 390,000 active; further: on the % scale 0 is the no-effect control and ±100 the full control effect
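Pol eta at 10 nM preincubated with compounds 15 min at room temperature; reaction started with fluorescent substrate (50 nM final) and read kinetically at 0 and 10 min.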
Pol beta inh: blocks human DNA polymerase beta activity; P06746; Potency, µM (highest dose often 114 µM), inactives show top-dose activity change, negative = inhibition, hits mostly inhibitors; Pol beta primer extension/strand displacement, fluorescence kinetic; 1.3% of 340,000 active; further: on the % scale 0 is the no-effect control and ±100 the full control effect
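10 nM enzyme + cpd, 15 min RT; start with substrate 50 nM final; read 0 min and after 10 min RT. Corrected, normalized data; 4-parameter Hill curve fit.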
FEN1 inh: inhibitors of human flap endonuclease 1; P39748; Recombinant FEN1 flap cleavage, fluorescence, 15 min; Potency, µM (highest dose often 114 µM), without a hit: top-dose activity change, negative = inhibition, usual class: inhibitors; 0.35% of 390,000 active; AID 588795; further: on the % scale 0 is the no-effect control and ±100 the full control effect; nearly all actives have a fitted effect of over 65% in size
Target sequence (P39748 whole entry, looked up): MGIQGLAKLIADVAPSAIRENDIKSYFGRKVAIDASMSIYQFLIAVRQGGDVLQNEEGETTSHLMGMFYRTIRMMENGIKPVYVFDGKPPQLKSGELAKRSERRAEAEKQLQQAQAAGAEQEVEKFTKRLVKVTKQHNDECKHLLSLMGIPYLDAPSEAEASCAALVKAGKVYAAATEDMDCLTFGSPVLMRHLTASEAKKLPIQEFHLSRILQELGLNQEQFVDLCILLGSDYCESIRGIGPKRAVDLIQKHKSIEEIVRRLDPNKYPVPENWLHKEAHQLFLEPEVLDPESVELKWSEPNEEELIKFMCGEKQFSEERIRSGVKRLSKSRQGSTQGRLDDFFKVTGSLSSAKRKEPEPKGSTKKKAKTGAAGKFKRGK
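Reaction started by adding substrate (50 nM final) to 10 nM enzyme after 15 min room-temperature compound preincubation. Reads at 0 and 15 min, with data normalized and fitted to a four-parameter Hill equation.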
Pol kappa inh: DNA polymerase kappa (human) inhibition; 0.53% of 400,000 active; Potency, µM (titrated, usually from 107 µM), for the others: top-dose activity, negative = inhibition, hits mostly inhibitors; Q9UBT6; purified Pol kappa, fluorescent DNA synthesis assay, 10 min; AID 588579; further: on the % scale 0 is the no-effect control and ±100 the full control effect
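10 nM Pol kappa preincubated 15 min at room temperature with compounds, then reaction started with substrate at 50 nM final. Fluorescence read kinetically at 0 and 10 min; buffer-only wells served as negative control.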
The depositor's hits bear a star; ? = inconclusive; nt = not tested or not shown; [ ] = another dose, or the depositor's remark. Compounds with a hit are over-represented: about 2.4% of the library has one in this group of screens. The call rests on the fitted dose curve; in most records, active means well fitted curve in the direction sought with a large enough effect; inconclusive means small, poorly fitted or top-dose-only effect, or another doubt; inactive means no such curve, though single readings can be large; an effect the other way counts as inactive or inconclusive. Potency means the concentration at half of the fitted maximal effect.

SMILES	TDP1 block	POLI inh	POLH inh	Pol beta inh	FEN1 inh	Pol kappa inh
COc1ccc([N+](=O)[O-])cc1NC(=S)NC(C)=O	-14%	30%	-19%	8%	1%	-3%
COC(=O)c1c(-c2ccc(Cl)cc2)noc1N1CCN(c2cc(C)ccc2C)CC1	8%	-4%	-9%	-20%	13%	-13%[60.1 µM]
Cc1nn(CC(=O)NCCCc2ccccc2)c(=O)c2cccn12	4%	12%	-9%	4%	20%	5%
COc1ccc2ccccc2c1C(=O)/C=C\c1ccoc1	-1%	?	?	45µM*	-12%	-15%
COCCn1c(SCC(=O)NCc2ccco2)nc2cccnc21	nt	?	?	45µM*	-1%	-21%
O=C(Nc1cc(Cl)ccc1Cl)c1cc([N+](=O)[O-])cc(Br)c1O	2%	?	nt	nt	50µM*	-44%
O=C(CSc1nnc(CNc2ccccc2)o1)N1CCc2ccccc21	-1%	18%	-5%	-9%	1%	-11%
CCOC(=O)c1c(-c2ccco2)csc1NC(=O)COC(=O)c1cnc(C)cn1	nt	40µM*	25µM*	nt	-14%	?
CC(=O)NS(=O)(=O)c1ccc(NC(=O)c2cc3c(=O)n4ccccc4nc3s2)cc1	1%	35µM*	40µM*	79µM*	-4%	?
COc1cccc(C(c2c(C)[nH]n(-c3ccccc3)c2=O)c2c(C)[nH]n(-c3ccccc3)c2=O)c1OC	5%	1.3µM*	-6%	-26%	-24%	-28%
COC(=O)c1ccc(NS(=O)(=O)c2ccc3[nH]c4c(c3c2)CCCC4)cc1	11%	19%	-9%	-6%	-6%	-20%
C=C1C(=O)OC2C1CC/C(C)=C/CCC1(C)OC21 (configuration not stated)	5%[56.1 µM]	nt	nt	nt	nt	-3%[60.1 µM]
O=c1oc2cc([N+](=O)[O-])ccc2nc1/C=C(\O)c1cccc(Br)c1	nt	-22%[58.9 µM]	?	0%	25µM*	-13%
Cc1ccc(NC(=O)c2cccc(N3CCCS3(=O)=O)c2)cc1	3%	22%	-10%	9%	7%	2%
CCCCn1c(C)cc2c(c1=O)C1O[C@](c3ccsc3)(Cc3ccccc31)O2	nt	nt	nt	2.2µM*	nt	nt
O=C(O)COc1c(-c2ccco2)oc2ccccc2c1=O	1%	?	-5%	40µM*	3%	-23%
CN(C)c1ccc(/C=C/c2ccnc3c([N+](=O)[O-])cccc23)cc1	nt	?	nt	nt	3%	-34%
CCOc1ccc(Cl)cc1C(c1c(C)[nH][nH]c1=O)c1c(C)[nH][nH]c1=O	4%	?	-18%	7%	2%	-3%
O=C(Cc1ccc(OCC2CCCCC2)cc1)NO	nt	-8%	nt	nt	-33%	-1%
COC(=O)c1c(NC(=O)CCCOc2cccc(C)c2)sc2c1C(C(=O)OC)CC2 (configuration not stated)	-6%[12.3 µM]	?	-9%	0%	71µM*	-23%
c1ccc(CN(Cc2ccccc2)Cc2nnc(-c3cc4ccccc4[nH]3)o2)cc1	0%	nt	nt	nt	nt	nt
COC(=O)CCC(=O)OC1(C)C(=O)C=C2C=C(C3CC3)N(Cc3ccc(OC)cc3)C=C2C1=O (configuration not stated)	10%[21 µM]	18µM*	10%	2%	-10%	-15%
Cc1ccc(C(=O)NCC(=O)OC(C(=O)Nc2cc(C(F)(F)F)ccc2Cl)c2ccccc2)cc1 (configuration not stated)	-1%	nt	nt	nt	nt	nt
O=C(c1cc(C(F)(F)F)cc(C(F)(F)F)c1)N1CCC2(CCCN(c3ncccn3)C2)CC1	nt	nt	nt	nt	nt	-17%[60.1 µM]
COc1cc(NS(=O)(=O)c2cc(NC(C)=O)ccc2OC)c(OC)cc1NC(=O)c1ccccc1	nt	?	45µM*	nt	11%	-23%
SMILES	TDP1 block	POLI inh	POLH inh	Pol beta inh	FEN1 inh	Pol kappa inh
O=C(/C(=N/N=C/c1ccc(O)c(O)c1O)c1ccccc1)c1ccccc1	-1%	18µM*	?	3.5µM*	?	-32%
Nc1c(O)ccc2c1C(=O)c1ccccc1C2=O	3%	?	?	50µM*	50µM*	79µM*
CC(C)(C)C(=O)[C@@H]1[C@@H]2C(=O)N(Cc3ccccc3)C(=O)[C@@H]2[C@H]2c3ccccc3C=CN12	71µM*	nt	nt	2%	nt	nt
CO/N=C(/C(=O)N[C@@H]1C(=O)N2C(C(=O)O)=C(CSc3cnns3)CS[C@H]12)c1csc(N)n1	nt	nt	nt	nt	nt	1%[19.4 µM]
CCC[N+](C)(C)c1ccc(/C=C/c2ccnc3ccccc23)cc1	nt	?	nt	nt	32µM*	?
CCCCCCCCCC[n+]1cccc2cc(Cl)ccc21	nt	10%	nt	nt	2%	5%
O=c1c(C(c2ccc(Cl)cc2)c2c(O)nc3n(c2=O)CCS3)c(O)nc2n1CCS2	6%	?	89µM*	-23%	6%	?
Cc1cccc(Cn2c(=O)n(CC3CCC(C(=O)N4CCOCC4)CC3)c(=O)c3sccc32)c1 (configuration not stated)	2%	31%	-21%	-6%	-4%	16%
COc1ccc2c3c(cccc13)C(=O)N(O)C2=O	-4%	1%	-8%	35µM*	0.35µM*	-18%
CN1C(=O)S/C(=C/c2ccc(OCc3cccc(C(=O)O)c3)cc2)C1=O	nt	56%	-1%	19%	10%	-4%
CCc1nc(SCC(=O)Nc2nccs2)c2oc3ccccc3c2n1	3%	32µM*	?	16µM*	-13%	-20%
O=C(N/N=C/c1ccc(OC(F)F)cc1)c1ccc(Br)cc1	0%	-14%	-14%	79µM*	0%	-3%
O=C(Nc1ccc(Cl)c([N+](=O)[O-])c1)c1ccc2c(c1)OCCO2	0%	129%	-21%	15%	4%	-4%
CC(C)(C)n1ncc2c(=O)n(Cc3cccc(-c4ccccc4)c3)cnc21	nt	20%	nt	nt	6%	3%
COc1ccc2c(c1)c(=O)oc1cc(OCC(=O)N3CCCC(C)C3)ccc12 (configuration not stated)	nt	?	?	4µM*	2%	-22%
C=CCn1c(SCC(=O)Nc2nnc(C)s2)nnc1C1CC1	28µM*	?	?	25µM*	-3%	-33%
CCCCC(=O)N/N=C/c1ccc(-c2ccc([N+](=O)[O-])cc2)o1	0%	39%	-2%	-17%	0%	-16%
COc1cc(C2C(C#N)=C(N)Oc3cc(O)ccc32)cc2c1OCO2 (configuration not stated)	11%	0%	-7%	15%	-9%	-12%
